The values that follow come from paper PMC11006913.

Test in all cases: PBM; 200 nM protein, PBS
Common to all, as to conditions: dsDNA, one strand shown

Assay [1] addresses CRX (Homo sapiens, UniProt O43186 26-111).
The target in assay [2] is CRX (Homo sapiens, UniProt O43186 26-111, E42D).
The target in assay [3] is CRX (Homo sapiens, UniProt O43186 26-111, R41L).
Sequence of CRX (Homo sapiens, UniProt O43186 26-111, R41L) (O43186 26-111 R41L): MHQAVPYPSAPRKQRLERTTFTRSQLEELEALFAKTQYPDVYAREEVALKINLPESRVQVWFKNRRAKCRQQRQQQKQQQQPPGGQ

Sequence of CRX (Homo sapiens, UniProt O43186 26-111) (O43186 26-111): as the sequence (O43186 26-111 R41L) above, with L16R counted along it
Sequence of CRX (Homo sapiens, UniProt O43186 26-111, E42D) (O43186 26-111 E42D): as the sequence (O43186 26-111 R41L) above, with L16R, E17D counted along it

On to GCGTGACC, for which the binding signal in assay [1] is 8.46 upbm affinity estimate (log intensity, higher = more binding, comparable within an allelic series); in assay [2], 8.49 upbm affinity estimate (log intensity, higher = more binding, comparable within an allelic series); in assay [3], 8.39 upbm affinity estimate (log intensity, higher = more binding, comparable within an allelic series).

As to GAACGCCC, the binding signal in assay [1] is 8.05 upbm affinity estimate (log intensity, higher = more binding, comparable within an allelic series); in assay [2], 8.12 upbm affinity estimate (log intensity, higher = more binding, comparable within an allelic series); in assay [3], 8.13 upbm affinity estimate (log intensity, higher = more binding, comparable within an allelic series).

For the sequence AGATTATG, the binding signal in assay [1] was 12.7 upbm affinity estimate (log intensity, higher = more binding, comparable within an allelic series); in assay [2], 12.6 upbm affinity estimate (log intensity, higher = more binding, comparable within an allelic series); in assay [3], 12.6 upbm affinity estimate (log intensity, higher = more binding, comparable within an allelic series).

Consider GGGTGGCA, for which the binding signal in assay [1] was 8.24 upbm affinity estimate (log intensity, higher = more binding, comparable within an allelic series); in assay [2], 8.24 upbm affinity estimate (log intensity, higher = more binding, comparable within an allelic series); in assay [3], 8.32 upbm affinity estimate (log intensity, higher = more binding, comparable within an allelic series).

In the case of CCGTCGCG, the binding signal in assay [1] is 8.16 upbm affinity estimate (log intensity, higher = more binding, comparable within an allelic series); in assay [2], 8.11 upbm affinity estimate (log intensity, higher = more binding, comparable within an allelic series); in assay [3], 8.14 upbm affinity estimate (log intensity, higher = more binding, comparable within an allelic series).

For GCGTGCAC, the binding signal in assay [1] is 8.43 upbm affinity estimate (log intensity, higher = more binding, comparable within an allelic series); in assay [2] it was 8.37 upbm affinity estimate (log intensity, higher = more binding, comparable within an allelic series); in assay [3] it was 8.37 upbm affinity estimate (log intensity, higher = more binding, comparable within an allelic series).

Regarding CCGAACCG, the binding signal in assay [1] is 8.21 upbm affinity estimate (log intensity, higher = more binding, comparable within an allelic series); in assay [2], 8.3 upbm affinity estimate (log intensity, higher = more binding, comparable within an allelic series); in assay [3], 8.28 upbm affinity estimate (log intensity, higher = more binding, comparable within an allelic series).

In the case of CGACGGAC, the binding signal is 8.32 upbm affinity estimate (log intensity, higher = more binding, comparable within an allelic series) in assay [1]; 8.15 upbm affinity estimate (log intensity, higher = more binding, comparable within an allelic series) in assay [2]; 8.24 upbm affinity estimate (log intensity, higher = more binding, comparable within an allelic series) in assay [3].

ACTGCAGT: the binding signal is 8.23 upbm affinity estimate (log intensity, higher = more binding, comparable within an allelic series) in assay [1]; 8.32 upbm affinity estimate (log intensity, higher = more binding, comparable within an allelic series) in assay [2]; 8.4 upbm affinity estimate (log intensity, higher = more binding, comparable within an allelic series) in assay [3].

CGCGGCAG: the binding signal in assay [1] was 8.09 upbm affinity estimate (log intensity, higher = more binding, comparable within an allelic series); in assay [2] it was 8.17 upbm affinity estimate (log intensity, higher = more binding, comparable within an allelic series); in assay [3], 8.17 upbm affinity estimate (log intensity, higher = more binding, comparable within an allelic series).

AGAAGGAG: the binding signal in assay [1] is 8.23 upbm affinity estimate (log intensity, higher = more binding, comparable within an allelic series); in assay [2] it was 8.28 upbm affinity estimate (log intensity, higher = more binding, comparable within an allelic series); in assay [3], 8.25 upbm affinity estimate (log intensity, higher = more binding, comparable within an allelic series).

Turning to ACACTACC, the binding signal in assay [1] was 8.32 upbm affinity estimate (log intensity, higher = more binding, comparable within an allelic series); in assay [2] it was 8.19 upbm affinity estimate (log intensity, higher = more binding, comparable within an allelic series); in assay [3] it was 8.34 upbm affinity estimate (log intensity, higher = more binding, comparable within an allelic series).

With GGGAGACA, the binding signal is 8.13 upbm affinity estimate (log intensity, higher = more binding, comparable within an allelic series) in assay [1]; 8.2 upbm affinity estimate (log intensity, higher = more binding, comparable within an allelic series) in assay [2]; 8.26 upbm affinity estimate (log intensity, higher = more binding, comparable within an allelic series) in assay [3].

For CGTTCTAC, the binding signal in assay [1] is 8.44 upbm affinity estimate (log intensity, higher = more binding, comparable within an allelic series); in assay [2] it was 8.39 upbm affinity estimate (log intensity, higher = more binding, comparable within an allelic series); in assay [3], 8.27 upbm affinity estimate (log intensity, higher = more binding, comparable within an allelic series).

Turning to CGAACCTC, the binding signal in assay [1] is 8.5 upbm affinity estimate (log intensity, higher = more binding, comparable within an allelic series); in assay [2] it was 8.36 upbm affinity estimate (log intensity, higher = more binding, comparable within an allelic series); in assay [3] it was 8.33 upbm affinity estimate (log intensity, higher = more binding, comparable within an allelic series).

On to CAGGAACG, for which the binding signal in assay [1] is 8.49 upbm affinity estimate (log intensity, higher = more binding, comparable within an allelic series); in assay [2] it was 8.54 upbm affinity estimate (log intensity, higher = more binding, comparable within an allelic series); in assay [3], 8.36 upbm affinity estimate (log intensity, higher = more binding, comparable within an allelic series).

Consider GCCTGACA, for which the binding signal was 8.49 upbm affinity estimate (log intensity, higher = more binding, comparable within an allelic series) in assay [1]; 8.43 upbm affinity estimate (log intensity, higher = more binding, comparable within an allelic series) in assay [2]; 8.39 upbm affinity estimate (log intensity, higher = more binding, comparable within an allelic series) in assay [3].

For AATCCAAC, the binding signal was 10.9 upbm affinity estimate (log intensity, higher = more binding, comparable within an allelic series) in assay [1]; 10.8 upbm affinity estimate (log intensity, higher = more binding, comparable within an allelic series) in assay [2]; 10.7 upbm affinity estimate (log intensity, higher = more binding, comparable within an allelic series) in assay [3].

CGATAATC: the binding signal in assay [1] is 12.8 upbm affinity estimate (log intensity, higher = more binding, comparable within an allelic series); in assay [2], 12.7 upbm affinity estimate (log intensity, higher = more binding, comparable within an allelic series); in assay [3], 12.7 upbm affinity estimate (log intensity, higher = more binding, comparable within an allelic series).

In the case of CATGACAG, the binding signal in assay [1] was 8.34 upbm affinity estimate (log intensity, higher = more binding, comparable within an allelic series); in assay [2] it was 8.16 upbm affinity estimate (log intensity, higher = more binding, comparable within an allelic series); in assay [3] it was 8.25 upbm affinity estimate (log intensity, higher = more binding, comparable within an allelic series).

Regarding CACCAGGC, the binding signal in assay [1] is 8.58 upbm affinity estimate (log intensity, higher = more binding, comparable within an allelic series); in assay [2] it was 8.49 upbm affinity estimate (log intensity, higher = more binding, comparable within an allelic series); in assay [3] it was 8.39 upbm affinity estimate (log intensity, higher = more binding, comparable within an allelic series).

As for GCAGATCA, the binding signal in assay [1] was 10.3 upbm affinity estimate (log intensity, higher = more binding, comparable within an allelic series); in assay [2] it was 10 upbm affinity estimate (log intensity, higher = more binding, comparable within an allelic series); in assay [3], 9.94 upbm affinity estimate (log intensity, higher = more binding, comparable within an allelic series).

As for ACGTCTCG, the binding signal in assay [1] was 8 upbm affinity estimate (log intensity, higher = more binding, comparable within an allelic series); in assay [2] it was 8.27 upbm affinity estimate (log intensity, higher = more binding, comparable within an allelic series); in assay [3], 8.17 upbm affinity estimate (log intensity, higher = more binding, comparable within an allelic series).
